Measured values published in PubChem BioAssay (NCATS).
Results filed as inconclusive are left out. Unmarked numbers belong to inactive results. The source made the active and inactive calls. The call rests on the fitted dose curve; in most records, active means well fitted cell-killing curve with a large enough effect; inconclusive means small, poorly fitted or top-dose-only effect, or effect the other way; inactive means no such curve, though single readings can be large or run the other way.

Assay: Quantitative High-Throughput drug screen in 47 multiple myeloma cell lines against the NCATS MIPE library collection: PCM6_Riken cell viability assay (AID 1919870)
Details: CellTiter-Glo ATP, 48 h; series mostly up to 45.8 µM; viability (% of control): at the top concentration
Outline: (§1)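 MIPE 4.0 approved/investigational drugs; 500 cells/well; 48 h 37 °C humidified 5% CO2; CTG luminescence readout; DMSO = 100%, media = 0% viability.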
Further: nearly all actives have a fitted effect of over 30% in size.
Potency means the concentration at half of the fitted maximal effect.

| SMILES | viability (% of control) | Potency |
| --- | --- | --- |
| O=c1ccn([C@@H]2O[C@H](CO)[C@H](O)[C@H]2O)c(=O)[nH]1 | 131% | – |
| O=C(NCc1ccccc1)c1csc(Nc2ccncn2)n1 | – | 8.33 µM (active) |
| CO[C@@H](C(=O)N1Cc2[nH]nc(NC(=O)c3ccc(N4CCN(C)CC4)cc3)c2C1)c1ccccc1 | – | 26.4 µM (active) |
| Cc1cnc(C(=O)O)c[n+]1[O-] | 97% | – |
| Cc1cc(OCCCc2c(C(=O)O)n(Cc3cccnc3)c3c(-c4c(COc5ccc(N6CCN([S+](C)(=O)[O-])CC6)cc5)nn(C)c4C)cccc23)cc(C)c1Cl | – | 20.9 µM (active) |
| NC(=O)c1cnc(-c2ccc(C3(N)CCC3)cc2)c(-c2ccccc2)c1 | – | 1.32 µM (active) |

Assay: Quantitative High-Throughput drug screen in 47 multiple myeloma cell lines against the NCATS MIPE library collection: RPMI8226_ATCC cell viability assay (AID 1919871)
Details: RPMI8226 myeloma viability, CellTiter-Glo ATP luminescence, 48 h; series mostly up to 45.8 µM; viability (% of control): at the top concentration
Outline: as §1

| SMILES | viability (% of control) | Potency |
| --- | --- | --- |
| CS(=O)(=O)N(Cc1ccco1)CC(O)Cn1c2ccccc2c2ccccc21 (stereo unspecified) | 84.4% | – |
| Cc1ccn(-c2ccc(-c3ncco3)cc2)c(=O)c1-c1ccc2nc(N)ncc2c1 | 84.9% | – |
| Oc1ccc(C2=Cc3ccc(O)cc3OC2)cc1 | – | 5.9 µM (active) |
| O=C(CCc1ccc(O)cc1)c1c(O)cc(O)cc1O[C@@H]1O[C@H](CO)[C@H](O)[C@H](O)[C@H]1O | 69.9% | – |
| COc1ccc(Cc2ccc(NC(N)=O)cc2)cc1-c1cccc(Cl)c1 | 92.6% | – |
| COc1cc(NC(=O)c2ccc(-c3ccc(Cl)cc3)o2)cc(OC)c1 | 129% | – |
| COC(=O)C1=CO[C@@H](O)[C@@H]2C(CO)=CC[C@@H]12 | – | 20.9 µM (active) |
| CC[C@@H]1C=C(C)C[C@H](C)C[C@H](OC)[C@H]2O[C@@](O)(C(=O)C(=O)N3CCCC[C@@H]3C(=O)O[C@H](C(C)=C[C@@H]3CC[C@H](Cl)[C@H](OC)C3)[C@H](C)[C@@H](O)CC1=O)[C@H](C)C[C@H]2OC | – | 18.7 µM (active) |
| Cc1ccc([C@@H]2O[C@H](CO)[C@@H](O)[C@H](O)[C@@H]2O)cc1Cc1ccc(-c2ccc(F)cc2)s1 | 96.3% | – |
| CN(C)c1cc(NC(=O)CNC(C)(C)C)c(O)c2c1C[C@@H]1C[C@H]3[C@H](N(C)C)C(=O)C(C(N)=O)=C(O)[C@@]3(O)C(=O)C1=C2O | 103% | – |
| N#C[C@H]1C[C@H]2C[C@@H]2N1C(=O)[C@@H](N)C12CC3CC(CC(O)(C3)C1)C2 | 99.3% | – |
| CCC(=O)NC[C@H](Cc1ccc(OCCc2nc(-c3ccccc3)oc2C)cc1)NC(C)=CC(=O)c1ccc(C(F)(F)F)cc1 | – | 23.5 µM (active) |
| Nc1ncnc2c1ncn2[C@@H]1O[C@@H](CO)[C@H](O)[C@H]1O | 132% | – |
| O=C(O)C(O)Cc1ccc(O)c(O)c1 (stereo unspecified) | – | 26.4 µM (active) |
| CC(C)(C)NC(=O)Nc1cccc(Nc2ncc(F)c(NC(C)(C)CO)n2)c1 | 122% | – |
| CCCCCNC(=O)N1CCC(CN(Cc2ccc(Cl)cc2)Cc2ccc([N+](=O)[O-])s2)C1 (stereo unspecified) | – | 26.4 µM (active) |
| COc1cccc(-c2cc(=O)c3ccccc3o2)c1N | 106% | – |
| O=C(NCc1ccccc1)c1csc(Nc2ccncn2)n1 | – | 20.9 µM (active) |
| NC1CCC(Nc2nc(Nc3ccc(C(=O)N4CCCCC4)cc3)c3ncn(-c4cccc(F)c4)c3n2)CC1 (stereo unspecified) | 104% | – |
| Cc1c(NC(=O)c2ccc(C(C)(C)C)cc2)cccc1-c1cn(C)c(=O)c(Nc2ccc(C(=O)N3CCOCC3)cc2)n1 | – | 14.8 µM (active) |
